According to PubChem BioAssay (Tox21):
Records with an inconclusive call do not appear. Where a call stands in place of a potency, no number is given. The source holds several records for some structures; these can differ, active in one and inactive in another. Active and inactive are the calls of the source. Calls follow the shape of the dose curve; as a rule, active = well fitted curve in the direction sought with a large enough effect in the repeat runs; inconclusive = weak or mixed curves; inactive = no such curve, though single readings can be large; an effect the other way counts as inactive or inconclusive.

Assay: qHTS RealTime-Glo MT Cell Viability Assay in HepG2 cells - 16 hour (AID 1224885)
Details: RealTime-Glo luminescence; series mostly up to 76.8 µM
How it was run: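 HepG2 cells were seeded at 600 cells/well together with NanoLuc luciferase and a cell-permeant prosubstrate, preincubated 5 h at 37 C/5% CO2, then pin-dosed with compounds in DMSO. Nonlytic luminescence from viable cells was read at each time point.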
Also: nearly all actives have a fitted effect of over 50% in size.
Potency is read from the fitted curve at half-maximal effect.

Compound	Potency
CN1CCCN=C1COC(=O)C(O)(c1ccccc1)C1CCCCC1 (stereo not given)	inactive
CC(C)=CCC1C(=O)N(c2ccccc2)N(c2ccccc2)C1=O	inactive
CCn1cc(C(=O)O)c(=O)c2cc(F)c(N3CCNCC3)cc21	inactive
O=C1Cc2ccccc2N1c1c(Cl)cccc1Cl	inactive
O=C1c2ccccc2C(=O)C1c1nc2ccccc2c(Br)c1O	inactive
COc1ccccc1N1CCN(CC(O)COc2cccc3ccccc23)CC1 (stereo not given)	inactive
COc1ccccc1Oc1c(NS(=O)(=O)c2ccc(C(C)(C)C)cc2)nc(-c2ncccn2)nc1OCCO	inactive
C[C@@H](O)[C@H]1C(=O)N2C(C(=O)O)=C([C@H]3CCCO3)S[C@H]12	inactive
CCC(=O)OC	inactive
CCCCCCCCCI	inactive
C[C@@]12CCC[C@H]1[C@@H]1CC[C@H]3C[C@@H](O)CC[C@]3(C)[C@H]1CC2	inactive
O=[N+]([O-])c1ccc(O/N=C/c2cc(Br)c(O)c(Br)c2)c([N+](=O)[O-])c1	inactive
CCOC(=O)c1ccc(I)cc1	inactive
COC(=O)[C@H]1[C@H]2C[C@@H]3c4[nH]c5cc(OC)ccc5c4CCN3C[C@H]2C[C@@H](OC(=O)/C=C/c2ccc(O)c(OC)c2)[C@@H]1OC	inactive
CC[C@]1(O)C[C@H]2CN(CCc3c([nH]c4ccccc34)[C@@](C(=O)OC)(c3cc4c(cc3OC)N(C=O)[C@H]3[C@@](O)(C(=O)OC)[C@H](OC(C)=O)[C@]5(CC)C=CCN6CC[C@]43[C@@H]65)C2)C1	inactive
O=Cc1c2ccccc2c(Cl)c2ccccc12	inactive
CCCCCCCC/C=C\CCCCCCCCO	inactive
CC1(C)[C@@H](OC(=O)CCC(=O)O)CC[C@]2(C)[C@H]3C(=O)C=C4[C@@H]5C[C@@](C)(C(=O)O)CC[C@]5(C)CC[C@@]4(C)[C@]3(C)CC[C@@H]12	inactive
FC(F)(F)c1ccccc1Cl	inactive

Compound	Potency
O[C@@H]1CO[C@H]2[C@@H]1OC[C@@H]2O	inactive
Nc1cccc2c1CN(C1CCC(=O)NC1=O)C2=O (stereo not given)	inactive
CCCCN1CCCC1C(=O)Nc1c(C)cc(C)cc1C (stereo not given)	inactive
Cc1ccc(C(C)(C)O)cc1	inactive
CC/C=C1/OC(=O)c2ccccc21	inactive
OCCOCC#CCOCCO	inactive
CN1C(=O)c2ccccc2C1=O	inactive
CCN(CC)CCNC(=O)COc1ccc(OC)cc1	inactive
CC(CC1c2ccccc2CCc2ccccc21)CN(C)C (stereo not given)	inactive
CCOc1ccccc1O[C@H](c1ccccc1)[C@H]1CNCCO1	inactive
CC(=O)N/N=C/c1ccc([N+](=O)[O-])o1	inactive
C[C@]12CC[C@@H]3c4ccc(O)cc4CC[C@H]3[C@@H]1CC[C@@H]2OC(=O)CCC1CCCC1	49 µM (active) and inactive
CCC1NC(=O)c2cc(S(N)(=O)=O)c(Cl)cc2N1 (stereo not given)	inactive
CCC1CO1 (stereo not given)	inactive
CC(C)(C)C(=O)C(=O)O	inactive
Oc1ccc(Cl)c2cccnc12	inactive
O=C(O)c1ccc(OCCCOc2ccc(C(=O)O)cc2)cc1	inactive
CC1=Nc2ccc3ccccc3c2C1(C)C	inactive

Assay: qHTS RealTime-Glo MT Cell Viability Assay in HEK293 cells - 24 hour (AID 1224886)
Details: RealTime-Glo luminescence; series mostly up to 76.8 µM
How it was run: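 HEK293 cells were seeded at 600 cells/well together with NanoLuc luciferase and cell-permeant prosubstrate, preincubated 5 h at 37 C/5% CO2, then given compound in DMSO by pintool. Luminescence from viable-cell prosubstrate reduction was read repeatedly over 40 h.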

Compound	Potency
CC(C)=CCC1C(=O)N(c2ccccc2)N(c2ccccc2)C1=O	inactive
O=C1c2ccccc2C(=O)C1c1nc2ccccc2c(Br)c1O	inactive
COc1ccccc1Oc1c(NS(=O)(=O)c2ccc(C(C)(C)C)cc2)nc(-c2ncccn2)nc1OCCO	inactive
CCC(=O)OC	inactive
CCCCCCCCCI	inactive
C[C@@]12CCC[C@H]1[C@@H]1CC[C@H]3C[C@@H](O)CC[C@]3(C)[C@H]1CC2	inactive
O=[N+]([O-])c1ccc(O/N=C/c2cc(Br)c(O)c(Br)c2)c([N+](=O)[O-])c1	48.7 µM (active)
CCCCCCCC/C=C\CCCCCCCCO	inactive
Nc1nnc(-c2ccc([N+](=O)[O-])o2)o1	inactive
FC(F)(F)c1ccccc1Cl	inactive
O[C@@H]1CO[C@H]2[C@@H]1OC[C@@H]2O	inactive
Nc1cccc2c1CN(C1CCC(=O)NC1=O)C2=O (stereo not given)	inactive
Cc1ccc(C(C)(C)O)cc1	inactive
CC/C=C1/OC(=O)c2ccccc21	inactive
OCCOCC#CCOCCO	inactive
CC(CC1c2ccccc2CCc2ccccc21)CN(C)C (stereo not given)	inactive
C[C@]12CC[C@@H]3c4ccc(O)cc4CC[C@H]3[C@@H]1CC[C@@H]2OC(=O)CCC1CCCC1	43.6 µM (active) and inactive
CCC1NC(=O)c2cc(S(N)(=O)=O)c(Cl)cc2N1 (stereo not given)	inactive
CC(C)(C)C(=O)C(=O)O	inactive
Oc1ccc(Cl)c2cccnc12	inactive

Assay: qHTS RealTime-Glo MT Cell Viability Assay in HEK293 cells - 8 hour (AID 1224887)
Details: RealTime-Glo luminescence; series mostly up to 76.8 µM
How it was run: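 Luminescence readout at each listed time point; HEK293, 600 cells/well, RealTime-Glo MT reagent added with cells; compounds pinned (23 nL in DMSO) after 5 h at 37 C; continuous culture at 37 C.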

Compound	Potency
CN1CCCN=C1COC(=O)C(O)(c1ccccc1)C1CCCCC1 (stereo not given)	inactive
CC(C)=CCC1C(=O)N(c2ccccc2)N(c2ccccc2)C1=O	inactive
CCn1cc(C(=O)O)c(=O)c2cc(F)c(N3CCNCC3)cc21	inactive
O=C1c2ccccc2C(=O)C1c1nc2ccccc2c(Br)c1O	inactive
COc1ccccc1N1CCN(CC(O)COc2cccc3ccccc23)CC1 (stereo not given)	inactive
COc1ccccc1Oc1c(NS(=O)(=O)c2ccc(C(C)(C)C)cc2)nc(-c2ncccn2)nc1OCCO	inactive
C[C@@H](O)[C@H]1C(=O)N2C(C(=O)O)=C([C@H]3CCCO3)S[C@H]12	inactive
CCC(=O)OC	inactive
CCCCCCCCCI	inactive
C[C@@]12CCC[C@H]1[C@@H]1CC[C@H]3C[C@@H](O)CC[C@]3(C)[C@H]1CC2	inactive
CC[C@]1(O)C[C@H]2CN(CCc3c([nH]c4ccccc34)[C@@](C(=O)OC)(c3cc4c(cc3OC)N(C=O)[C@H]3[C@@](O)(C(=O)OC)[C@H](OC(C)=O)[C@]5(CC)C=CCN6CC[C@]43[C@@H]65)C2)C1	inactive
O=Cc1c2ccccc2c(Cl)c2ccccc12	inactive
CCCCCCCC/C=C\CCCCCCCCO	inactive
Nc1nnc(-c2ccc([N+](=O)[O-])o2)o1	inactive
CC1(C)[C@@H](OC(=O)CCC(=O)O)CC[C@]2(C)[C@H]3C(=O)C=C4[C@@H]5C[C@@](C)(C(=O)O)CC[C@]5(C)CC[C@@]4(C)[C@]3(C)CC[C@@H]12	inactive
FC(F)(F)c1ccccc1Cl	inactive
O[C@@H]1CO[C@H]2[C@@H]1OC[C@@H]2O	inactive

Compound	Potency
Nc1cccc2c1CN(C1CCC(=O)NC1=O)C2=O (stereo not given)	inactive
CCCCN1CCCC1C(=O)Nc1c(C)cc(C)cc1C (stereo not given)	inactive
Cc1ccc(C(C)(C)O)cc1	inactive
CC/C=C1/OC(=O)c2ccccc21	inactive
OCCOCC#CCOCCO	inactive
CN1C(=O)c2ccccc2C1=O	inactive
CCN(CC)CCNC(=O)COc1ccc(OC)cc1	inactive
CC(CC1c2ccccc2CCc2ccccc21)CN(C)C (stereo not given)	inactive
CCOc1ccccc1O[C@H](c1ccccc1)[C@H]1CNCCO1	inactive
CC(=O)N/N=C/c1ccc([N+](=O)[O-])o1	inactive
C[C@]12CC[C@@H]3c4ccc(O)cc4CC[C@H]3[C@@H]1CC[C@@H]2OC(=O)CCC1CCCC1	49 µM (active) and inactive
CCC1NC(=O)c2cc(S(N)(=O)=O)c(Cl)cc2N1 (stereo not given)	inactive
CCC1CO1 (stereo not given)	inactive
CC(C)(C)C(=O)C(=O)O	inactive
Oc1ccc(Cl)c2cccnc12	inactive
O=C(O)c1ccc(OCCCOc2ccc(C(=O)O)cc2)cc1	inactive
